Bioassay records as filed in PubChem BioAssay.
NTR1 ag: NTR1 (human) agonism | P30989 | NTR1-U2OS beta-arrestin-GFP spot imaging, agonist mode | activation, % at 20 µM | actives 0.17% (n = 330,000) | AID 493036;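 active = activation at or above 40% of the spot to cytoplasm intensity ratio, with at least 20 cells analyzed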;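 also: 0% = DMSO without peptide and 100% = 100 nM NTR1 peptide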
AI-2 QS modul: Vibrio harveyi AI-2 quorum sensing modulation; Vibrio harveyi JMH597 AI-2 luminescence/OD600 ratio, 9 h; hits give low values; strain lacks LuxN and CqsS sensors; 0 = neutral-control median; activity change, % at 7.5 µM; actives 0.4% (n = 300,000); in the data active = activity change below about -75%, passing the limit was not always enough;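 also: luminescence divided by OD600 gain over 9 h not by final OD600 alone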
Pemphigus Ab inh: inhibitors of pemphigus antibody binding to human desmoglein-3; P32926; DSG3-coupled beads, scFv-anti-DSG3-GFP binding, flow cytometry; hits give low values; binding (percent of control), % at 10 µM; actives 0.48% (n = 310,000); AID 588358;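 active = binding more than 3 SD below its plate's average and above zero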;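 also: hits lower antibody fragment binding to DSG3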
VLA-4 inh: inhibition in a human VLA-4 binding assay | P13612 | VLA-4 expressing cells, ligand binding flow cytometry | inhibition, % (about 7 µM as worked out from the volumes in the protocol) | actives 0.2% (n = 330,000); in the data active = inhibition above about 50%
VLA-4 mod pick: confirmation of allosteric modulators of human VLA-4 integrin; shares compounds with VLA-4 inh; U937 cells, HUTS-21 LIBS mAb binding, flow cytometry; LDV ligand present at threefold Kd; inhibition, % at 6.7 µM; actives 2% (n = 1,300); in the data active = inhibition above about 40%;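 also: 0% = ligand without compound and 100% = no ligand background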
An asterisk follows results filed as active; ? = inconclusive; nt = not tested or not shown. This is a sample that favours compounds with a hit; in the whole collection about 1.1% have one here.

SMILES	NTR1 ag	AI-2 QS modul	Pemphigus Ab inh	VLA-4 inh	VLA-4 mod pick
CCCCNC(=O)C(Cc1ccccc1)NS(=O)(=O)c1ccc2c(c1)c(=O)n(C)c(=O)n2C (stereo unspecified)	-1	nt	107	50*	-5
CCOC(=O)C1(S(=O)(=O)c2ccccc2)CCN(Cc2ccc(Cl)cc2)CC1	4	-1	96	74*	-1
c1ccc(CCC2CCCCN2Cc2nc(C3CC3)no2)cc1 (stereo unspecified)	0	30	101	45	-15
O=C(Cn1c(=O)oc2ccccc21)N1CCCC1	-1	1	104	1	-3
Cc1c(Cl)ccc2sc(NC(=O)c3ccco3)nc12	7	6	102	54*	2
CC1C(=O)N2CCCc3cc(S(=O)(=O)Nc4ccccc4C(N)=O)cc1c32 (stereo unspecified)	1	23	117	9	-5
Cc1ccc(N(CC(=O)NC2CCCC2)C(=O)CNC(=O)c2cccs2)c(C)c1	0	-3	nt	9	nt
CCOC(=O)C1(CCc2ccccc2)CCN(Cc2ccc(O)cc2)CC1	-1	55	101	8	nt
COc1ccc(N(CC(=O)N2CCc3ccccc32)S(=O)(=O)c2c(C)nn(C)c2C)cc1	-2	12	103	16	-1
O=C1Cc2cc(S(=O)(=O)N3CCNCC3)ccc2N1	1	nt	96	-7	6
Cc1occc1C(=O)N=Nc1c(O)[nH]c2ccc(Br)cc12	2	-2	nt	16	nt
Nc1cc2c3ccccc3ccc2c2ccccc12	nt	nt	88	nt	nt
COc1ccc(C2CC3(CC(C)(C)NC(SC)=N3)Oc3cc(O)cc(C)c32)cc1 (stereo unspecified)	1	15	107	41	-8
CCC(=O)OC1(C)C(=O)C=C2C=C(c3ccsc3)OC=C2C1=O (stereo unspecified)	0	20	91	-23	nt
CC(C)(C)NC(=O)N1c2ccccc2Sc2ccccc21	0	9	?	54*	3
CCN(C(=O)CSc1nc(-c2ccccc2)c(-c2ccccc2)[nH]1)C1CCS(=O)(=O)C1 (stereo unspecified)	0	8	108	95*	0
CN1CC(=O)N(CC(=O)Nc2ccc(Br)cc2F)C1=O	-1	31	nt	70*	-2
CCN(C[C@H]1N[C@@](Cc2ccccc2)(C(=O)OC)[C@H]2C(=O)N(Cc3ccccc3)C(=O)[C@@H]12)C(=O)COC	-1	nt	99	-10	3
CCCN(CC(=O)Nc1ccccc1C)C(=O)C1CCCN(C(=O)c2ccc(Cl)cc2)C1 (stereo unspecified)	1	nt	102	50*	1
CCOC(=O)c1c(NC2=NS(=O)(=O)c3ccccc32)sc2c1CCCCC2	13	13	108	19	nt
CC(C)(C)c1ccc(NC(=O)CCNC(=O)c2ccco2)cc1	0	22	106	50*	5
COc1c(C=O)c2c(c(OC)c1OC)-c1ccc(OC)c(=O)cc1C(NC(C)=O)CC2 (stereo unspecified)	nt	nt	89	nt	nt
O=C1N[C@H](C(=O)O)CS1	0	7	nt	54*	5
COc1ccccc1C(CC(=O)Nc1ccc(Cl)cc1)c1ccc(OC(C)C)cc1 (stereo unspecified)	2	14	94	10	nt
CN(Cc1ccccc1)C(=O)CCn1c(=O)c2cccn2c2cccnc21	2	25	101	2	nt
CSCCC(=O)N1CCCC(N(C)CCc2ccccc2)C1 (stereo unspecified)	0	12	108	6	nt
NC(=O)Cn1cc(C(=O)C(=O)N2CCOCC2)c2ccccc21	1	12	nt	-1	0
OCCCNc1c2ccccc2nc2ccccc12	3	16	99	-55	nt
COc1cc(Cl)cc(/C=C/c2ccc3ccccc3n2)c1OC(C)=O	6	31	99	41	-19
